# Data from PubChem BioAssay AID743279 (National Center for Advancing Translational Sciences (NCATS), 2014).
# Hit rate of the full screen: of about 360,000 compounds, about 17,000 (4.7%) were called active. Another 5% or so got no clear call; they are omitted. Shown is part of a subset that was picked to be rich in actives. Unmarked numbers belong to inactive results. No stated cut-off is given here; in the data, active means activity change below about -50%; inconclusive means mostly about -30% to -49%; inactive means weaker than that.
# Assay: qHTS for Inhibitors of Inflammasome Signaling: IL-1-beta AlphaLISA Primary Screen
# Settings: THP-1 LPS/ATP IL-1B secretion, 16 h; at 57.5 µM, active compounds read low
# Description: Inflammasomes are a set of intracellular multi-protein complexes that enable autocatalytic activation of inflammatory caspases and drive the innate immune response to counter harmful agents. […] A qHTS assay, based on AlphaLISA technology, was developed to screen the Molecular Libraries Small Molecule Repository (MLSMR) to look for novel inflammasome inhibitors. The assay detects IL-1B using AlphaLISA anti-IL-1B acceptor and donor beads. A decreased emission signal, indicating reduced IL-1B secretion, is the desired outcome for this assay. NIH Chemical Genomics Center [NCGC] NIH Molecular Libraries Probe Centers Network [MLPCN] MLPCN Grant: MH095513 Assay Provider: Shyam Biswal Ph.D., Johns Hopkins University Immunity. 2012 Jul 27;37(1):85-95. PMID: 22819042 [2] Curr Pharm Des. 2012;18(16):2320-8. PMID: 22390695
# Three microliters containing 3000 THP-1 cells were dispensed into the wells of solid, white, tissue culture treated Greiner 1,536-well plates. Library compounds and positive control, Glyburide, were pin-transferred (23 nL) by a Kalypsys pin-tool equipped with a 1,536-pin array, resulting in final compound concentration ranges of 2.5 nM to 57.5 uM. After 1 hr of cell culture incubation (37 °C, 5% CO2), 1 microL of 1 microg/mL lipopolysaccharide (250 ng/mL, final) and 5 mM ATP (1.25 mM, final) were added to stimulate the cells. After 16 hr of cell culture incubation with the compounds, 1.5 uL of anti-IL-1B acceptor beads (6 ug/mL, final) and biotinylated antibody (0.6 nM, final) were added to the plate, followed by a 1 hr incubation at ambient temperature. To detect the secreted IL-1B, 1.5 uL of AlphaLISA SA-Donor beads (24 ug/mL, final) were added, followed by 30 min of incubation in the dark at ambient temperature. The AlphaLISA signal was read by a PerkinElmer EnVision plate reader with an ultrasensitive luminescence detector and 1536 Plate HTS AlphaScreen aperture (excitation of 680nm and emission of 615nm).
# On the % scale 0 is the no-effect control and ±100 the full control effect.
row,SMILES,activity change
1,CCCCn1c(-c2cccc(C)c2)nc2cc3[nH]c(=O)c(C(C)C)nc3cc21,-61% (active)
2,CN(C)Cc1ccc(F)cc1Sc1cc(Cl)ccc1Cl,4.08%
3,O=S(=O)(/N=C(/Nc1ccccc1)c1ccccc1)c1cccs1,-18.2%
4,Cc1ccc(S(=O)(=O)N(C)c2ccc(OCC(=O)NC3=NCCS3)cc2)cc1,23%
5,CC(C)C(=O)NC(NC(=S)NC1CCS(=O)(=O)C1)C(Cl)(Cl)Cl (stereo not given),15.4%
6,COCC(=O)N(C)C[C@H]1Oc2cc(Br)ccc2S(=O)(=O)N([C@H](C)CO)C[C@H]1C,20.9%
7,S=C(Nc1ccc(Br)cc1Cl)NC1CCN(Cc2ccccc2)CC1,-75.9% (active)
8,CCOC(=O)C(=Cc1ccccc1)C(=O)c1ccccc1,-98.2% (active)
9,CCN(CC)S(=O)(=O)c1ccc(N2CCOCC2)c(NC(=O)C2COc3ccccc3O2)c1 (stereo not given),-0.208%
10,CC(=O)OCc1cc(=O)n(C)c(=O)n1C,18.2%
11,Cc1nn(-c2ccccc2)c2c1c(C)c(CCC(=O)NCC1CCCO1)c(=O)n2C (stereo not given),-20.2%
12,COc1ccccc1C(=O)NC(=S)Nc1ccc(N2CCOCC2)cc1,-16.4%
13,c1ccc2c(c1)nnn2-c1ccncc1,-56.6% (active)
14,C=CCSc1nc(Cc2ccc(Cl)cc2)nc2ccccc12,-12.9%
15,Nc1nc2c(ncn2[C@@H]2O[C@H](CNCc3ccc(OCCCN4CCOCC4)cc3)[C@@H](O)[C@H]2O)c(=O)[nH]1,16.8%
16,CCN(CC)CCCN=C(N)N,-17.5%
17,CC1(C(=O)NS(=O)(=O)c2ccc(C#N)cc2)CCN1C(=O)c1ccc(C2CCCCC2)cc1 (stereo not given),12.1%
18,Cc1ccc(S(=O)(=O)N2CCC(C(=O)NCCC3=CCCCC3)CC2)cc1C,-2.64%
19,Cc1ccc(S(=O)(=O)N2CCOCC2)cc1NC(=O)c1ccncc1,6.64%
20,O=C(NCc1cccnc1)c1cc(C2CCCN(C(=O)C3CCCCC3)C2)on1 (stereo not given),-24.1%
21,CCN(CC(=O)Nc1ccc(NC(C)=O)cc1)C(=O)C1CC(=O)N(c2ccc3c(c2)OCCO3)C1 (stereo not given),-4.3%
22,Cc1ccc(C(CNC(=O)Nc2cccc(C)c2)N2CCN(C)CC2)cc1 (stereo not given),-20.1%
23,Cc1cccc(OCC(O)CN2CCN(CCN3C(=O)c4cccc5cccc(c45)C3=O)CC2)c1C (stereo not given),-52.3% (active)

row,SMILES,activity change
1,Cn1c(=N)n(CC(O)c2ccccc2)c2ccccc21 (stereo not given),35.9%
2,CC(=O)Nc1ccc(NC(=O)COc2ccc(-c3ccccc3)cc2)cc1,-15.4%
3,Cc1ccccc1C#CC1=CC(=O)CC(C)(C)C1,-52.1% (active)
4,CC1=NOC(=O)/C1=C\c1ccccc1,11.9%
5,CCCNC(=O)C1(C)CCCN(Cc2cccc(C(F)(F)F)c2)C1 (stereo not given),-10.2%
6,COc1ccc(/C=C(\C#N)C(=O)NCCCn2ccnc2)cc1,-1.26%
7,CCCCOc1ccc(CSC(=N)N)cc1[N+](=O)[O-],-102% (active)
8,CCc1c(N=O)c(-c2ccccc2)n(O)[n+]1[O-],-4.78%
9,CC(=O)Nc1cccc(Nc2nc(-c3cccs3)nc3ccccc23)c1,-65.6% (active)
10,COC(=O)c1ccc(NCc2cc(O)ccc2O)cc1,-110% (active)
11,COCC(=O)Nc1c(C(=O)N2CCCC2)oc2ccccc12,-21%
12,COc1cccc(-c2cnc3c(NC(C)=O)cc(-c4cc(F)ccc4OC)cn23)c1,-11.1%
13,COc1ccc(-n2c(C)cc(C(=O)CN3C(=O)NC4(CCc5ccccc54)C3=O)c2C)cc1 (stereo not given),-85.6% (active)
14,CC1(C(=O)NCc2ccco2)Cc2c(-c3ccc4c(c3)OCO4)ccnc2O1 (stereo not given),7.16%
15,Cc1cccc(C)c1N1CCN(S(=O)(=O)N2CCCCC2)CC1,-53.3% (active)
16,CCCCNC(=O)N1CCCC(N(C)CCc2ccc(OC)c(OC)c2)C1 (stereo not given),1.87%
17,CC(=O)NC(C)(C)C1CC=C(C)/C(=N\O)C1 (stereo not given),3.35%
18,CCOC(=O)COc1nc(C)cc(C(F)(F)F)c1C#N,-4.72%
19,Clc1cc(NC2CCCCC2)ncn1,35.9%
20,CSCCC(NC(=O)COc1ccccc1)C(=O)OCc1ccc(Cl)cc1 (stereo not given),6.8%
21,O=C(NCc1ccccc1)C1=C[C@H](C2CC2)C[C@H](OCc2ccc(CO)cc2)O1,-25.1%
22,Cc1cc(NC(=O)CSc2ncc(C(F)(F)F)cc2Cl)no1,-7.22%
23,Cc1cc(C)c2c(NC(=O)C3CC3)nn(C)c2n1,-2.02%

row,SMILES,activity change
1,Fc1ccc(N2N=C(c3cccs3)CC2c2ccco2)c(F)c1 (stereo not given),5.22%
2,C[C@@H]1Cn2cnc(C(=O)Nc3ccc(CNC(=O)OC(C)(C)C)cc3)c2C(=O)N1,-13.5%
3,Cn1c(-c2ccco2)nc2cc3ccccc3cc21,-69.2% (active)
4,COc1cc([N+](=O)[O-])ccc1NC(=O)COC(=O)CCOc1ccc(C)cc1,-81.7% (active)
5,COCOCCn1cc(CN2CCS(=O)(=O)N(Cc3ccc(-c4ccc(OC)cc4)cc3)C(CC(C)C)C2=O)nn1 (stereo not given),-56.9% (active)
6,O=C(CNC(=O)c1cc(S(=O)(=O)N2CCOCC2)ccc1N1CCCC1)Nc1ccc(F)c(F)c1,-54% (active)
7,COc1ccc(CNC(=O)C2CCN(S(C)(=O)=O)CC2)cc1,14.1%
8,O=[N+]([O-])c1ccc(N2CCOCC2)cc1,-12%
9,CCOc1ccc(CC(=O)NC2CCN(Cc3ccccc3)CC2)cc1,0%
10,Cn1c(=O)[nH]c(=O)c2c1nc(NCCCn1ccnc1)n2Cc1cccc(Br)c1,58.2%
11,Cc1ccc([C@@H]2CC(=O)[C@@H]3CN(S(=O)(=O)c4ccc(C)cc4)[C@H](c4ccccc4F)C[C@@H]3N2S(=O)(=O)c2ccc(Cl)cc2)cc1,0%
12,Cc1ccc(-c2csc(NC3OC(=O)c4ccccc43)n2)cc1 (stereo not given),-99% (active)
13,CC1(C(=O)Nc2ccc3c(c2)OCCO3)CN(S(C)(=O)=O)CC(=O)N1Cc1cccc(F)c1 (stereo not given),-9.42%
14,COCCCNC(=O)c1ccc(-c2c(C)noc2C)c2ccoc12,46.4%
15,CC1=CC(C)(C)Nc2ccc(OC(=O)C(Cc3ccccc3)N3C(=O)C4CCCCC4C3=O)cc21 (stereo not given),-94.7% (active)
16,C=CCOc1ccccc1CNn1c(C)n[nH]c1=S,0.633%
17,CCCCNC(=O)C[C@@H]1C[C@@]2(C(=O)OCC)CCC=C2N(Cc2cccc3ccccc23)C1=O,-0.516%
18,C=CCC[C@H](Cc1ccc(F)cc1)C(=O)OC[C@@H](NC(=O)[C@@H](CC=C)CC(=O)N[C@H](CO)Cc1ccccc1)C(C)(C)C,-29.4%
19,CCCCOC(=O)CCCc1ccc([N+](=O)[O-])cc1[N+](=O)[O-],17.5%
20,CC(C)OC(=O)c1ccc(NCc2cc(O)ccc2O)cc1Cl,0%
21,O=C(Nc1ccccc1C(=O)Nc1ccncc1)c1ccc([N+](=O)[O-])cc1,-6.48%
22,COc1ccc(OCC(=O)Nc2ccc(N3CCC(C)CC3)cc2)cc1,2.27%
23,COc1ccc(C(=O)COC(=O)c2nn(C)c(=O)c3ccccc23)c(OC)c1,-0.449%

row,SMILES,activity change
1,COc1ccc(S(=O)(=O)N2CCC(C(=O)NCCC(=O)Nc3ccccc3OC)CC2)cc1,2.12%
2,COc1ccc(Cn2c(=S)[nH]c3cc(C(=O)N4CCCCC4)ccc3c2=O)cc1,11.3%
3,CCN(CC)C(=O)C(C)N1c2cccc3cccc(c23)S1(=O)=O (stereo not given),13.2%
4,CCCCn1c(N)c(N(CCC(C)C)C(=O)COC(=O)c2cccnc2OCC)c(=O)[nH]c1=O,-17.5%
5,Cc1nnc(NC(=O)CCCOc2ccccc2)s1,19.1%
6,CCC1CCCCN1C(=S)NC(=O)c1ccco1 (stereo not given),-6.58%
7,CC(OC(=O)c1cccnc1Cl)C(=O)NC1CCCCC1 (stereo not given),-3.91%
8,c1cc(-c2ccc3[nH]ccc3c2)n2ccnc2c1,10.3%
9,CCOc1ccc(C(=O)Nc2c3c(nn2-c2ccccc2)CS(=O)(=O)C3)cc1,12.2%
10,Cc1ccc(C(=O)NC(C)C(c2cccs2)N2CCOCC2)cc1C (stereo not given),-9.25%
11,Cc1cc(N2CCN(C)CC2)nc2ccc(NC(=S)N3CCOCC3)cc12,-0.695%
12,Fc1ccc2[nH]c3c(N4CCSCC4)ncnc3c2c1,-62% (active)
13,CCc1nc(SCC(=O)NNC(=O)c2ccc(C)cc2)c2ccccc2n1,-0.629%
14,CCN(CC)C(=O)N(CC)Cc1ccccc1,3.47%
15,O=C(Nc1ccc(NC(=O)c2ccc3c(c2)OCO3)cc1)c1cccc(Cl)c1,9.41%
16,NS(=O)(=O)c1ccc(CNC(=O)c2cnccn2)cc1,2.67%
17,Cn1c(Nc2cccc(Cl)c2)nc2ccccc21,-6.01%
18,COc1cc2c(cc1OC)C(c1cccc([N+](=O)[O-])c1)=NCC2,-7.18%
19,CN(C(=O)COC(=O)c1cc(=O)[nH]c2ccccc12)C1CCCCC1,0%
20,COc1ccccc1NC(=O)C(C)OC(=O)CC1CCCC1 (stereo not given),23.8%
21,CC(C)N(C(=O)CSc1nc(COc2ccccc2)nc2ccccc12)C(C)C,-71.7% (active)
